Our source for the cell number and H1.0 immunofluorescence intensity values is the supplement of paper PMC7156485.

SMILES strings stand for the structures.

What all share (conditions): concentration: 10 µM; 24 h
The test system of test [1] is HCC1569. The test is described as follows: cell number relative to DMSO (% of DMSO); higher = more cells (less growth inhibition / toxicity). Put shortly:
(§1)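 HCC1569 and TDF cells were seeded at 800 per well in 384-well plates in RPMI with 10% FBS and treated with compounds at 10 µM for 24 h at 37 °C, in triplicate. After fixation in 3.7% formaldehyde, cells were stained with a rabbit anti-H1.0 antibody, an AlexaFluor 647 secondary and DAPI, and six fields per well were imaged at ×10. H1.0 nuclear intensity or cell number is given as percent of the plate control, using the median of replicates, with HCC1569 values smoothed for positional effects.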

The subject of test [2] is TDF. The test is described as above. Put shortly: as §1
For test [3], the system named is TDF. The test is described as follows: H1.0 immunofluorescence intensity relative to DMSO (% of DMSO); higher = stronger H1.0 induction, active = 120 or more. In short, it runs like this:
as §1

The subject of test [4] is HCC1569. Briefly: H1.0 immunofluorescence intensity relative to DMSO (% of DMSO); higher = stronger H1.0 induction, active = 140 or more. Put shortly:
as §1
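Throughout, for H1.0 immunofluorescence intensity relative to DMSO: TDF is a line of transformed human dermal fibroblasts of mesenchymal origin.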
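Throughout, for cell number relative to DMSO: TDF denotes transformed human dermal fibroblasts of mesenchymal origin.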

As to `COc1cc2c(cc1OC)[C@H]1CC(=O)[C@H](CC(C)C)CN1CC2`, the cell number with HCC1569 [1] was found to be 106; in the test on TDF [2], 102. The H1.0 immunofluorescence intensity with TDF [3] is 88 (inactive); in the test on HCC1569 [4] it was 96.4 (inactive).

In the case of `COc1ccc2c(c1)C13CCCCC1C(C2)N(C)CC3` (stereo unspecified) [Dextromethorphan], the cell number with HCC1569 [1] and in the test on TDF [2] was 103 in each case. Further, the H1.0 immunofluorescence intensity is 102 (inactive) with TDF [3] and 107 (inactive) with HCC1569 [4].

With `CCC1C2CC3C4N(C)c5ccccc5C45CC(C2C5O)N3C1O` (stereo unspecified) [Ajmaline], the results for the cell number in the test on HCC1569 [1] and with TDF [2] were 101 and 86.8, respectively. The H1.0 immunofluorescence intensity with TDF [3] is 96.9 (inactive); in the test on HCC1569 [4] it was 93.1 (inactive).

As to `COc1ccc2[nH]c3c(c2c1)CCNC3` [6-Methoxy-1,2,3,4-tetrahydro-9H-pyrido[3,4b] indole], the cell number was 106 in the test with HCC1569 [1] and 100 with TDF [2]. Further, the H1.0 immunofluorescence intensity in the test on TDF [3] and with HCC1569 [4] was 108 (inactive) each time.

Take `CCCCCC=CCC=CCC=CCC=CCCCC(=O)NC(C)CO` [(R)-Methandamide]: the cell number in the test with HCC1569 [1] was 107; with TDF [2], 98.1. For the same compound, the H1.0 immunofluorescence intensity with TDF [3] and in the test with HCC1569 [4] was 100 (inactive) in each case.

Turning to `CCCCCCCCCCCCCCCC(=O)OCC(COP(=O)([O-])OCC[N+](C)(C)C)OC(C)=O` (stereo unspecified), the cell number in the test on HCC1569 [1] and in the test on TDF [2] was 102 throughout. For the same compound, the figures for the H1.0 immunofluorescence intensity in the test on TDF [3] and in the test with HCC1569 [4] were 98.7 (inactive) and 101 (inactive), respectively.

`CC(=O)OCC1=CC2C3C(C)(C)C3(OC(=O)Cc3ccccc3)CC(C)C2(O)C2C=C(C)C(=O)C2(O)C1` (stereo unspecified) [12-Deoxyphorbol 13-phenylacetate 20-acetate]: the cell number in the test on HCC1569 [1] amounted to 90.8; in the test on TDF [2], 74. For the same compound, the H1.0 immunofluorescence intensity in the test with TDF [3] was 105 (inactive); in the test with HCC1569 [4] it was 137 (inactive).

As for `CCn1cc(C(=O)[O-])c(=O)c2ccc(C)nc21.[Na+]` [Nalidixic acid sodium], the cell number in the test on HCC1569 [1] and in the test with TDF [2] was 107 each time. The H1.0 immunofluorescence intensity is 86 (inactive) with TDF [3] and 92.4 (inactive) in the test on HCC1569 [4].

For `COc1ccccc1CN[C@H]1C2CCN(CC2)[C@H]1C(c1ccccc1)c1ccccc1`, the cell number in the test on HCC1569 [1] turned out to be 95.3; in the test with TDF [2], 97.3. The H1.0 immunofluorescence intensity is 105 (inactive) in the test on TDF [3] and 125 (inactive) with HCC1569 [4].

As for `NNC(=O)c1ccc(O)cc1` [4-Hydroxybenzhydrazide], the cell number was 97.7 with HCC1569 [1] and 100 with TDF [2]. Further, the figures for the H1.0 immunofluorescence intensity in the test on TDF [3] and with HCC1569 [4] were 97.5 (inactive) and 95.1 (inactive), respectively.

`Cc1ccccc1-n1c(Cn2cnc3c(N)ncnc32)nc2cccc(C)c2c1=O`: the cell number in the test on HCC1569 [1] worked out at 90.8; in the test with TDF [2] it was 99.7. In addition, the H1.0 immunofluorescence intensity in the test on TDF [3] is 91.9 (inactive); in the test on HCC1569 [4], 102 (inactive).

As to `CC(Cc1ccc2c(c1)OC(C(=O)[O-])(C(=O)[O-])O2)NCC(O)c1cccc(Cl)c1.[Na+].[Na+]` (stereo unspecified), the figures for the cell number with HCC1569 [1] and with TDF [2] were 97.5 and 106, respectively. The H1.0 immunofluorescence intensity in the test with TDF [3] is 88.7 (inactive); in the test with HCC1569 [4] it was 95.9 (inactive).

For the compound `CCC=CCC(C=CC=CCC=CCC=CCCCC(=O)O)OO` (stereo unspecified), the cell number was 101 in the test on HCC1569 [1] and 92.8 with TDF [2]. The H1.0 immunofluorescence intensity in the test with TDF [3] is 92.7 (inactive); with HCC1569 [4] it was 102 (inactive).

Take `CCNC1=Nc2ccc(Cl)cc2C(C)(c2ccccc2)O1.Cl` (stereo unspecified): the cell number was found to be 92.5 in the test with HCC1569 [1] and 105 in the test on TDF [2]. For the same compound, the H1.0 immunofluorescence intensity was 97.3 (inactive) in the test on TDF [3] and 141 (active) in the test on HCC1569 [4].

On to `CP(=O)(O)CCCN.Cl`, for which the cell number in the test on HCC1569 [1] stood at 102; in the test on TDF [2] it was 98.3. Also, the H1.0 immunofluorescence intensity was 92.5 (inactive) with TDF [3] and 107 (inactive) in the test with HCC1569 [4].

As for `CC(NC(C)(C)C)C(=O)c1cccc(Cl)c1.Cl` (stereo unspecified) [Bupropion hydrochloride], the cell number with HCC1569 [1] worked out at 106; in the test on TDF [2], 109. The H1.0 immunofluorescence intensity in the test on TDF [3] was 102 (inactive); in the test on HCC1569 [4] it was 99.7 (inactive).

On to `c1cc2c(cc1C1OCC3C(c4ccc5c(c4)OCO5)OCC13)OCO2` (single isomer, unassigned; (-)) [(-)-Asarinin], for which the cell number in the test on HCC1569 [1] came to 98.4; in the test with TDF [2], 99.2. For the same compound, the values for the H1.0 immunofluorescence intensity in the test on TDF [3] and in the test on HCC1569 [4] were 101 (inactive) and 88.6 (inactive), respectively.

Turning to `CC1CC2CCC(O2)C(C)C(=O)OC(C)CC2CCC(O2)C(C)C(=O)OC(C)CC2CCC(O2)C(C)C(=O)OC(C)CC2CCC(O2)C(C)C(=O)O1` (stereo unspecified) [Nonactin], the values for the cell number in the test on HCC1569 [1] and in the test with TDF [2] were 60.4 and 50.1, respectively. Also, the H1.0 immunofluorescence intensity is 118 (inactive) in the test on TDF [3] and 148 (active) with HCC1569 [4].

Regarding `CC12CCC(O)CC1CCC1C2CCC2(C)C(C(=O)CO)CCC12` (stereo not drawn) [3-alpha,21-Dihydroxy-5-alpha-pregnan-20-one], the cell number in the test on HCC1569 [1] was 102; in the test on TDF [2], 89. Moreover, the H1.0 immunofluorescence intensity with TDF [3] is 98.8 (inactive); with HCC1569 [4], 87 (inactive).

In the case of `CC12CCC3C(CCC4=CC(=O)CCC43C)C1CCC2=O` (stereo unspecified) [4-Androstene-3,17-dione], the results for the cell number with HCC1569 [1] and in the test on TDF [2] were 95.3 and 113, respectively. Also, the H1.0 immunofluorescence intensity was 101 (inactive) with TDF [3] and 90 (inactive) in the test with HCC1569 [4].

Regarding `CCn1cnc2c(Nc3cccc(Cl)c3)nc(NC3CCCCC3N)nc21.Cl` (stereo unspecified), the cell number worked out at 53 in the test with HCC1569 [1] and 21.5 with TDF [2]. For the same compound, the values for the H1.0 immunofluorescence intensity in the test with TDF [3] and with HCC1569 [4] were 132 (active) and 101 (inactive), respectively.

Turning to `CC(C)N(CCC(C(N)=O)(c1ccccc1)c1ccccn1)C(C)C.O=P(O)(O)O` (stereo unspecified), the cell number with HCC1569 [1] worked out at 99.8; in the test on TDF [2] it was 101. Besides, the H1.0 immunofluorescence intensity was 103 (inactive) with TDF [3] and 102 (inactive) with HCC1569 [4].

For `CC=C1CC(C)C(O)(CO)C(=O)OCC2=CCN3CCC(OC1=O)C23` (stereo unspecified) [Retrorsine], the cell number in the test with HCC1569 [1] was found to be 101; with TDF [2], 115. Moreover, the H1.0 immunofluorescence intensity with TDF [3] is 93.8 (inactive); in the test on HCC1569 [4], 90.4 (inactive).

For `CC(=O)OCC1=C(C(=O)[O-])N2C(=O)C(NC(=O)CCCC(N)C(=O)[O-])C2SC1.[Zn+2]` (stereo unspecified) [Cephalosporin C zinc salt], the cell number in the test on HCC1569 [1] and with TDF [2] was 101 in each case. Besides, the values for the H1.0 immunofluorescence intensity in the test on TDF [3] and in the test on HCC1569 [4] were 97.3 (inactive) and 90.8 (inactive), respectively.
